# Experimental data taken from the supplement of paper PMC6555819.
# Test system: VDR:RXRa (NR concentration 270 nM, RXRa partner concentration 90 nM)
# Assay: PBM binding z-score (relative to random genomic background probes); higher = stronger binding; sequences stand for … in GC…GCGATTGACAGCGTAGAATGAAGG
# Protocol: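 Protein-binding microarray (Agilent 4x180K custom design, double-stranded 60-nt probes: 5' GC cap, 34-nt variable region, 24-nt constant primer region; full probe sequence given). Purified or IVT nuclear receptor:RXRα heterodimers (3:1 NR:RXRα, mostly 270:90 nM) or homodimers were incubated for 1 h in PBS with 2% milk and no ligand, then detected with Alexa488 antibodies. Fluorescence from o1-orientation probes (~5 replicates averaged) was converted to z-scores against 500 random hg19 background probes. Variable regions are seed direct-repeat (DR0–DR5) sites, all their single-nucleotide variants and half-site ablations.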
row,Sequence,PBM binding z-score
1,CGAACTAGGTCACCAGGACATTGAAGAGGTTGGA,2.31
2,TCTAGTTGGTCATGGAGGTCACACACGACGGGTA,5.98
3,CGAACTAGATCAAAGGACAGTGAAAGGCGACGTA,-0.333
4,CGAACTAGGTCACCAGGACAGTAAAGAGGTTGGA,2.05
5,CGAACTAGCTCACCAGGACAGTGAAGAGGTTGGA,-0.616
6,TAGCCAAGGTCAGATCGGGCCAGTATACGCTATA,3.07
7,CGAACTAGGTCACCAGGAAAGTGAAGAGGTTGGA,1.66
8,GCTTCCGGGTCAAAGGTTATAGCATGAATAGAAT,5.69
9,CCTACTGGGCCAAAAAGGCCATTGATGCCGATAA,0.326
10,ATCGAAAGGTCGAAGGTCAGTATACCCACCCGAA,4.35
11,CCTACTGGGCCATTCAGAGGTCACTGATCATATG,3.58
12,CCTGCTAGTTCAATGGTCAGCTAAAGCAGCTCGC,0.426
13,ATAGGTAGGTTAGGGTCATTCAGAAAGTAGGGAA,5.05
14,TAGCCTAGGTTATGCGGGCCAGTATAGTGTCGGC,-0.0997
15,ATATGTAGGTTATCGGGTCATTCATTTTGCGCAT,3.52
16,CGAACTAGGTCAAAGGACCGTGAAAGGCGACGTA,1.03
17,TAGCCTAGGTCATAGGCCAGTATACCACGCGAAC,1.74
18,TGACTGAGGTTAAAGATCAGGGAACGTGGCGTCG,1.69
19,ATCGAAAGGTCGTGAAGTGAGTATACAGAAAGGC,3.26
20,GCTTACGGGTCAAAAGTTATAGCATGAATAGAAT,2.93

row,Sequence,PBM binding z-score
1,CGAACTAGGTCAAAGGACAGTGATAGGCGACGTA,1.45
2,CCTAGTTGGTCAAGGTCTCACACGCTATAGGTAC,0.578
3,AATACAGGGACATCGTAGGCCAGAGTACGCACAG,-0.0914
4,CGAACTAGGTCAAAGGACAGCGAAAGGCGACGTA,1.47
5,CCGACTAGGTTACGAGGGGGCATTCAGTGCGAAT,4.96
6,ATAAGTAGGTTAGGGTCATTCAGAAAGTAGGGAA,4.88
7,ATATGTAGGTTACGTCCGGGTCATTCAGGCTATG,4.14
8,CGAACTATGTCACCAGGACAGTGAAGAGGTTGGA,0.173
9,CCTACTGGGCCAATAAGGTCATTGATGCCGATAA,5.29
10,CCGAGTAGGTTACGAGGGTGCATTCAGTGCGAAT,4.73
11,ATATGTAGGTTATGGTCATTCAGAAAGTAGGGAA,0.871
12,CTCGAAAGGTCGGTTGAGGTGACTATACGGATAA,2.77
13,CGAACTAGGACACCAGGACAGTGAAGAGGTTGGA,-0.285
14,CGTACTAGGTCAAAGGACAGTGAAAGGCGACGTA,1.33
15,CCGAGTAGGTTACGAGGGGGCAATCAGTGCGAAT,4.72
16,CGAACTAGGTCACCAAGACAGTGAAGAGGTTGGA,1.49
17,CCTAGTTGGTCAAGGTCACACATGCTATAGGTAC,4.33
18,ATCGAAAGGTCGTGAGGTGTGTATACAGAAAGGC,4.55
19,TCTTGTTGATCAAAGGTTAAGAAAGCCGAAGCCT,1.56
20,TCGAGTAGGTTACGGGGCCATTCAGGGATGAAGA,1.26
